Test systems include SK-MEL-2 melanoma; EKVX NSCLC; SN12C renal; UO-31 renal; TK-10 renal; ACHN renal; CAKI-1 renal; A498 renal; CCRF-CEM leukemia; MOLT-4 leukemia; SR leukemia; RPMI-8226 leukemia; OVCAR-8 ovarian; OVCAR-5 ovarian; OVCAR-4 ovarian; SK-OV-3 ovarian; IGROV1 ovarian; OVCAR-3 ovarian; HS 578T breast; NCI/ADR-RES ovarian.
Common to all, as to assay: NCI-60 one-dose screen, 48 h (100 = growth as untreated, 0 = no growth, -100 = all killed)
What all share (details): 10 µM unless noted

The structures appear in SMILES notation. Compounds without any hit were thinned out: in the full panel of roughly 83,000, 20% have a hit.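 Method: cells in 96-well plates; compound added at one concentration; 48 h incubation; percent growth measured; values under 10 scored active.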 A number with no mark means an inactive call. Calls of active or inactive are those of the source.

Regarding `Cc1nc2sc(C(=O)Nc3ccccc3)c(N)c2cc1C(O)c1ccccc1` (stereo not given), the growth was 54.8% with SK-MEL-2 melanoma; 51.5% in the experiment on EKVX NSCLC; 25.4% in the experiment on SN12C renal; 45.7% in the experiment with UO-31 renal; 59.3% in the experiment on TK-10 renal; 34.4% in the experiment with ACHN renal. The growth was 24.8% in the experiment with CAKI-1 renal; -8.48% (active) in the experiment with A498 renal; 6.36% (active) in the experiment with CCRF-CEM leukemia; 15.1% with MOLT-4 leukemia; -5.59% (active) in the experiment on SR leukemia; 5.65% (active) in the experiment on RPMI-8226 leukemia. Besides, the growth is 19.2% in the experiment on OVCAR-8 ovarian; 33.2% in the experiment on OVCAR-5 ovarian; 46.9% in the experiment on OVCAR-4 ovarian; 27.3% in the experiment with SK-OV-3 ovarian; 27.7% in the experiment with IGROV1 ovarian; 5.62% (active) with OVCAR-3 ovarian. For the same compound, the growth with HS 578T breast was 8.01% (active); in the experiment with NCI/ADR-RES ovarian, 15%.

For `Cn1ccnc1C(=O)/C=C/c1ccc(C(=O)Nc2c(F)c(F)c(F)c(F)c2F)cc1`, the growth is 96.2% in the experiment with SK-MEL-2 melanoma; 25% with EKVX NSCLC; 6.49% (active) in the experiment with SN12C renal; -81.7% (active) with UO-31 renal; 20.4% in the experiment with TK-10 renal; -43% (active) with ACHN renal. Besides, the growth was 8.22% (active) with CAKI-1 renal; 76.7% with A498 renal; 2.63% (active) in the experiment on CCRF-CEM leukemia; 2.64% (active) in the experiment on MOLT-4 leukemia; -17.4% (active) in the experiment on SR leukemia; -9.03% (active) in the experiment on RPMI-8226 leukemia. Besides, the growth is 20.6% in the experiment on OVCAR-8 ovarian; 13.1% in the experiment on OVCAR-5 ovarian; 22.4% in the experiment with OVCAR-4 ovarian; 62.1% in the experiment with SK-OV-3 ovarian; 0.574% (active) in the experiment with IGROV1 ovarian; -4% (active) in the experiment on OVCAR-3 ovarian. For the same compound, the growth was 48.5% in the experiment with HS 578T breast and 7.31% (active) in the experiment with NCI/ADR-RES ovarian.

Regarding `O=C(Nc1ncc(Cc2cc(C(F)(F)F)ccc2Cl)s1)C(=S)N1CCOCC1`, the growth is 104% in the experiment with SK-MEL-2 melanoma; 83% with EKVX NSCLC; 96.2% in the experiment on SN12C renal; 69.5% with UO-31 renal; 88.5% in the experiment on TK-10 renal; 99.4% in the experiment with ACHN renal. Further, the growth in the experiment with CAKI-1 renal is 67.1%; with A498 renal it was 90.3%; with CCRF-CEM leukemia, 92.3%; in the experiment with MOLT-4 leukemia, 93%; in the experiment with SR leukemia it was 92.1%; in the experiment with RPMI-8226 leukemia it was 81.9%. The growth was 95.2% in the experiment with OVCAR-8 ovarian; 94.7% with OVCAR-5 ovarian; 84.5% in the experiment with OVCAR-4 ovarian; 92% in the experiment on SK-OV-3 ovarian; 84.3% in the experiment on IGROV1 ovarian; 105% with OVCAR-3 ovarian. Further, the results for the growth in the experiment on HS 578T breast and in the experiment with NCI/ADR-RES ovarian were 92.6% and 91.3%, respectively.

On to `O=C(NCCN1CCOCC1)c1cncnc1Nc1ccc2c(ccn2Cc2ccccn2)c1`, for which the growth in the experiment with SK-MEL-2 melanoma is 110%; in the experiment on EKVX NSCLC it was 104%; in the experiment with SN12C renal, 93.7%; in the experiment on UO-31 renal, 88.5%; in the experiment on TK-10 renal, 98.7%; in the experiment on ACHN renal, 107%. Moreover, the growth was 92.4% in the experiment on CAKI-1 renal; 101% in the experiment on A498 renal; 121% with CCRF-CEM leukemia; 104% with MOLT-4 leukemia; 111% with SR leukemia; 106% in the experiment with RPMI-8226 leukemia. Also, the growth was 102% in the experiment with OVCAR-8 ovarian; 100% with OVCAR-5 ovarian; 106% in the experiment on OVCAR-4 ovarian; 95.4% with SK-OV-3 ovarian; 106% in the experiment with IGROV1 ovarian; 113% in the experiment on OVCAR-3 ovarian. Besides, the growth was 103% in the experiment on HS 578T breast and 104% in the experiment with NCI/ADR-RES ovarian.

Take `COc1ccc(CNc2c3ccccc3nc3ccccc23)cc1OC`: the growth in the experiment with SK-MEL-2 melanoma is 38.6%; with EKVX NSCLC, 15.2%; with SN12C renal it was 22.5%; in the experiment on UO-31 renal it was 12.1%; with TK-10 renal, 32.3%; in the experiment with ACHN renal, 4.11% (active). The growth in the experiment on CAKI-1 renal is 10.5%; in the experiment on A498 renal it was -12.1% (active); with CCRF-CEM leukemia, 30.5%; with MOLT-4 leukemia, 10.6%; in the experiment on SR leukemia, 8.57% (active); with RPMI-8226 leukemia, 0.62% (active). The growth in the experiment with OVCAR-8 ovarian was 23.9%; with OVCAR-5 ovarian, 27.5%; with OVCAR-4 ovarian, 21.4%; in the experiment on SK-OV-3 ovarian it was 41.2%; in the experiment with IGROV1 ovarian, 10.9%; with OVCAR-3 ovarian it was 43.7%. The growth in the experiment on HS 578T breast was 37.2%; in the experiment on NCI/ADR-RES ovarian it was 19.3%.

Regarding `Cn1cc(-c2nc(-c3c[nH]c4ccncc34)cs2)c2cc(F)ccc21`, the growth in the experiment with SK-MEL-2 melanoma was -58.7% (active); in the experiment with EKVX NSCLC, -75.4% (active); with SN12C renal, -87.9% (active); with UO-31 renal, -93.2% (active); with TK-10 renal, -49.3% (active); in the experiment on ACHN renal it was -99.6% (active). In addition, the growth with CAKI-1 renal was -90.9% (active); in the experiment with A498 renal it was -63.5% (active); in the experiment with CCRF-CEM leukemia, -41.6% (active); in the experiment with MOLT-4 leukemia, -58.3% (active); with SR leukemia, -36.8% (active); in the experiment on RPMI-8226 leukemia it was -36.5% (active). Besides, the growth in the experiment on OVCAR-8 ovarian is -60.1% (active); in the experiment with OVCAR-5 ovarian, -91.1% (active); with OVCAR-4 ovarian, -54.4% (active); in the experiment on SK-OV-3 ovarian, 62.1%; with IGROV1 ovarian it was -87.2% (active); with OVCAR-3 ovarian, -94.7% (active). For the same compound, the growth was -44.9% (active) with HS 578T breast and -73.7% (active) in the experiment with NCI/ADR-RES ovarian.

`CSc1nc(CC(C)C)c(C#N)c(=O)n1C`: the growth in the experiment on SK-MEL-2 melanoma was 85.8%; with EKVX NSCLC it was 64.3%; in the experiment with SN12C renal, 29.1%; in the experiment with UO-31 renal, 38.9%; with TK-10 renal, 34.2%; with ACHN renal, 55.6%. The growth was 56.8% with CAKI-1 renal; 47% with A498 renal; 49.2% in the experiment on CCRF-CEM leukemia; 46.1% in the experiment with MOLT-4 leukemia; 47.4% in the experiment on SR leukemia; 64.5% in the experiment on RPMI-8226 leukemia. Further, the growth in the experiment with OVCAR-8 ovarian is 77.1%; with OVCAR-5 ovarian, 74.7%; with OVCAR-4 ovarian, 52.4%; with SK-OV-3 ovarian it was 87.7%; in the experiment with IGROV1 ovarian it was 71.8%; in the experiment with OVCAR-3 ovarian, 61.3%. Moreover, the growth is 58.4% in the experiment on HS 578T breast and 72.5% with NCI/ADR-RES ovarian.

For `COc1ccc(/C=C/C(=O)c2ccc(-n3cc(CN4CCN(c5cc6c(cc5F)c(=O)c(C(=O)O)cn6C5CC5)CC4)nn3)cc2)cc1`, the growth is 97% in the experiment with SK-MEL-2 melanoma; 96.6% with EKVX NSCLC; 32.6% with SN12C renal; 54.9% in the experiment with UO-31 renal; 104% in the experiment on TK-10 renal; 85% in the experiment with ACHN renal. Moreover, the growth in the experiment with CAKI-1 renal was 67.8%; with A498 renal, 68.2%; in the experiment on CCRF-CEM leukemia, 44%; with MOLT-4 leukemia, 64.2%; in the experiment with SR leukemia it was -2.25% (active); in the experiment with RPMI-8226 leukemia, -24.4% (active). Moreover, the growth with OVCAR-8 ovarian is 67.4%; in the experiment on OVCAR-5 ovarian, 92.1%; in the experiment on OVCAR-4 ovarian it was 88%; in the experiment on SK-OV-3 ovarian, 76.9%; in the experiment with IGROV1 ovarian, 26.6%; with OVCAR-3 ovarian it was 39.3%. The figures for the growth in the experiment with HS 578T breast and with NCI/ADR-RES ovarian were 52.8% and 90.7%, respectively.

The values are drawn from PubChem BioAssay (NCI).
